The values below come from PubChem BioAssay AID1498 (National Center for Advancing Translational Sciences (NCATS), 2009).

Results filed as inconclusive are left out. The source made the active and inactive calls. The call rests on the fitted dose curve.

The nature of the assay: Confirmation Concentration-Response Assay for Modulators of Lamin A Splicing. Conditions: HeLa lamin A splicing GFP/RFP minigene, Acumen, 48 h; RFP activity: RFP channel at top concentration, at 46.1 µM; ratio activity: GFP/RFP ratio at top concentration, at 46.1 µM; series mostly up to 46.1 µM; GFP activity change, negative = decrease: at the top concentration. The text has this:
NCGC Assay Overview: Hutchinson-Gilford Progeria Syndrome (HGPS) is a pediatric premature aging disease caused by a spontaneous mutation in the lamin A/C (LMNA) gene. The mutation activates a cryptic splice site in the LMNA pre-mRNA which results in production of a pre-lamin A protein that cannot be processed properly. The mutant protein accumulates in the nucleus and negatively affects numerous cellular functions. Correction of the splicing defect in HGPS patient cells using a targeted oligonucleotide (exo11) leads to reversal of the cellular disease phenotypes. To identify small molecule modulators of aberrant LMNA splicing, a homogenous assay was constructed in HeLa cells that used a GFP containing minigene to report on correction of aberrant splicing in lamin A and a RFP (DsRed2) to report on cell viability, uniformity and nonspecific effects on the assay signal. This assay was adapted to laser-scanning microplate cytometry (Acumen, TTP Labtech) where miniaturization of the assay to a 1,536-well plate format was possible. Select compounds active in the primary screen (AID 1487) were chosen for confirmation based on potency, efficacy, SAR and activity in other assays in PubChem and at NCGC. References: Bowen, W. P.; Wylie, P. G. Application of Laser-Scanning Fluorescence Microplate Cytometry in High Content Screening. Assay Drug Dev Technol 2006;4:209-221. Scaffidi P, Misteli T. Reversal of the cellular phenotype in the premature aging disease Hutchinson-Gilford progeria syndrome. Nat. Med. 2005;11:440-445.
NCGC Assay Protocol Summary: Reagents/Controls: Stable clones expressing DsRed2 and lamin A-EGFP were generated by Cell and Molecular Technologies in S3 HeLa cells. HeLa cells were prepared for the assay when they were 70-90% confluent. The cells were counted and resuspended in Opti-MEM I (no phenol red; Gibco), 2% FBS, 1% penicillin/ streptomycin (Gibco) at concentration of 120 cells/uL concentration. The suspension was passed through a Falcon basket filter with pore size 40um (Beckton Dickson). Control titrations: column […] 1536-well plate contained a sixteen point titration (1:2 dilutions) in duplicate of ancitabine (Sigma: A8598) beginning at 40 uM final concentration. Column 2 contained a sixteen point titration (1:2 dilutions) of cycloheximide beginning at 1.4 mM final concentration. Column 3 contained ancitabine at 40 uM and column 4 contained was the vehicle control (0.5% DMSO final concentration). Assay Steps: 5 uL of HeLa cells were plated in Aurora LoBase black clear bottom (cyclic-olefin polymer) 1536-well plates at a final density of 600 cells/well. Controls and library compounds were added with a 1536-well pin array using the Kalypsys pin-tool. The plates were then incubated for 48 hrs in a cell-culture incubator (37 °C; 5% CO2, 98% humidity). Following incubation the plates were read on the Acumen Explorer using the 488 nm laser. Data was collected on objects between 10 and 100 um in size. Cell objects were defined by a 15 um width x 10 um depth filter. The ratio of the total object intensity in PMT1 (500-530 nm emission; GFP) over PMT3 (575-640 nm emission; RFP) was calculated for analysis. Keywords: NIH Roadmap, MLSCN, MLI, MLSMR, qHTS, NCGC, lamin A, Progeria, RNA splicing.
Consider `Cc1noc(C)c1-c1ccc2ncnc(NCc3ccc(C(C)(C)C)cc3)c2c1`, for which the RFP activity was -7.69%; the “GFP activity change, negative = decrease” value was -6.32% (inactive); the ratio activity was -12.9%.

`O=C(Nc1ccc(F)cc1)c1nc[nH]c1C(=O)Nc1ccccc1[N+](=O)[O-]`: the ratio activity was -10.8%; the “GFP activity change, negative = decrease” value is -23.1% (inactive); the RFP activity was -25.1%.

Turning to `CC(=O)Nc1ccc(-c2csc(NC(=O)C3CCN(S(=O)(=O)c4cccs4)CC3)n2)cc1`, the ratio activity is -13.5%; the RFP activity worked out at 16.5%; the “GFP activity change, negative = decrease” value is -2.98% (inactive).

`Cc1noc(C)c1-c1ccc2ncnc(NCc3cccc(-c4ccccc4)c3)c2c1`: the “GFP activity change, negative = decrease” value was 1.82% (inactive); the ratio activity was -27.8%; the RFP activity was found to be 22.9%.

On to `CC1=NS(=O)(=O)c2cc(Cl)ccc2N1`, for which the “GFP activity change, negative = decrease” value was -18.6% (inactive); the RFP activity is -10.7%; the ratio activity was -9.16%.

For `Cc1cc(Nc2ccccc2)nc2cc(O)ccc12`, the RFP activity is 11.6%; the ratio activity was -18.8%; the “GFP activity change, negative = decrease” value was -18.1% (inactive).

With `CC(=O)c1c(C)[nH]c(C(=O)Nc2c(C)n(C)n(-c3ccccc3)c2=O)c1C`, the “GFP activity change, negative = decrease” value was -2.29% (inactive); the RFP activity was found to be 1.7%; the ratio activity was -9.7%.

With `Cn1c(Sc2ccccc2Cl)c(C=O)c2ccccc21`, the “GFP activity change, negative = decrease” value is -13.3% (inactive); the RFP activity was -2.07%; the ratio activity stood at 0.328%.

For `Cc1cccc(C)c1OC[C@H](C)N`, the ratio activity was -11.5%; the RFP activity is -24.1%; the “GFP activity change, negative = decrease” value was -32.5% (inactive).

Turning to `COc1ccc(C=C(c2nc3ccccc3s2)c2nc3ccccc3s2)cc1O`, the ratio activity was -10.5%; the “GFP activity change, negative = decrease” value was -13.6% (inactive); the RFP activity was -2.53%.

For the compound `C/C(=N\NC(=O)C(c1ccncc1)N1CCOCC1)c1ccc(Br)cc1` (configuration not stated), the RFP activity is 7.84%; the ratio activity was -18.1%; the “GFP activity change, negative = decrease” value is -10.9% (inactive).

Regarding `Cc1cc(/C=N/n2cnnc2)c(C)n1-c1cccc(C(=O)O)c1`, the RFP activity is -18.9%; the “GFP activity change, negative = decrease” value is -22.5% (inactive); the ratio activity was -3.02%.

As to `COc1ccc(O)c(/C=N/NC(=O)c2ccc(OCc3cccc(Br)c3)cc2)c1`, the RFP activity is -32.5%; the ratio activity is -5.52%; the “GFP activity change, negative = decrease” value is -21.1% (inactive).

On to `CC(C)(C)n1nnnc1C(c1ccc2ncccc2c1)N1CCSCC1` (configuration not stated), for which the RFP activity was -8.12%; the “GFP activity change, negative = decrease” value was -12.4% (inactive); the ratio activity is -14.8%.
